Inhibition data for 40 compounds are collected here from PubChem BioAssay.

As a reminder, the inhibition is the drop in the measured response relative to a control, in per cent.

The source made the active and inactive calls. How the calls were made is not given here. Where a SMILES comes first, the peptide text is derived from it. [ ]: non-standard residue; d: D form. The star is where a group is joined. ξ: configuration not given here. Cbz = O=C(OCc1ccccc1)*; ξK = NCCCCC(N)C(=O)O

Pantothenate synthetase (Mycobacterium tuberculosis (strain ATCC 25618 / H37Rv)), sequence (P9WIL5 whole entry, looked up): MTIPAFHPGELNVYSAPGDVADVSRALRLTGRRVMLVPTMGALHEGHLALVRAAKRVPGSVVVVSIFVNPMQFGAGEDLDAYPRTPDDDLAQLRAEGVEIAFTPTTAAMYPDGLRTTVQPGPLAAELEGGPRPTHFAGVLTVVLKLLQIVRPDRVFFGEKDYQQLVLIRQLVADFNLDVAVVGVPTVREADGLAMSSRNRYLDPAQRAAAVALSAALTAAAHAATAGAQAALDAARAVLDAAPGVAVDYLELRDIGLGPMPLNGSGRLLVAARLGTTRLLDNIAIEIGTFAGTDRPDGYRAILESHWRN

The assay concerns the target Pantothenate synthetase (Mycobacterium tuberculosis (strain ATCC 25618 / H37Rv)) (UniProt P9WIL5). Nature of the assay: Recombinant Mtb pantothenate synthetase (PanC) inhibitors, coupled enzyme, confirmatory (AID 375).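 Further: 0% = full reaction with vehicle and 100% = no enzyme background.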 To be noted: coupled enzyme assay; at 10 µM, active compounds read high.
For `Cc1cc(C)nc(N2CCCC(C(=O)Nc3nc4ccc(S(C)(=O)=O)cc4s3)C2)n1` (stereo not given), the inhibition is 4% (inactive). Then `CCOC(=O)CNC(=O)CSc1ncnc2c1cnn2-c1ccccc1`, with 0% (inactive); and `COc1ccc(CNC(=O)CCc2nc(-c3ccccc3F)no2)c(OC)c1`, with 0% (inactive). With `Cc1cc(OC(=O)N2CCOCC2)cc(C)c1Cl` the figure was 0% (inactive); with `O=C(Nc1ccc(N2CCCCC2)cc1)c1ccc(F)cc1`, 0% (inactive). Then `Cc1cc(NC(=O)NC(=O)c2cccc(OC(F)(F)C(F)F)c2)n[nH]1`, with 3% (inactive); and `CSc1ccc(-c2cc(=O)c3ccccc3o2)cc1`, with 5% (inactive).

With `COC(=O)c1sccc1NC(=O)c1ccncc1`, the inhibition is 6% (inactive). Then `N#Cc1c(NC(=O)CSc2nc(N)cc(=O)[nH]2)sc2c1CCCCCC2`, with 0% (inactive); and `CN(CC(=O)Nc1nccs1)S(=O)(=O)c1ccc(F)cc1`, with 0% (inactive); and `O=S(=O)(c1ccc2ccccc2c1)N(CC(O)CN1CCOCC1)c1ccccc1` (stereo not given), with 0% (inactive). Then `COc1ccc2c(CC(=O)Nc3nnc(C4CC4)s3)coc2c1`, with 0% (inactive). With `CC[C@H]1OC(=O)C[C@@H](O)[C@H](C)[C@@H](O[C@@H]2O[C@H](C)C[C@H](N(C)C)[C@H]2O)[C@@H](CC=O)C[C@@H](C)C(=O)C=C[C@]2(C)O[C@H]2[C@@H]1C` the figure was 0% (inactive). With `COc1cc2c(N3CCOCC3)cc(O)c(CC(=O)Nc3ccccc3)c2cc1OC`, the inhibition is 7% (inactive). Then `Cc1ccc(NC(=O)CSc2nnc(CSc3nc(C)cc(C)n3)n2Cc2ccco2)c(C)c1`, with 0% (inactive). Then `CCC(=O)N1CCCc2cc(S(=O)(=O)N3CCCc4ccccc43)ccc21`, with 4% (inactive). With `CCS(=O)(=O)Nc1ccc(C(=O)CC2(O)C(=O)Nc3ccccc32)cc1` (stereo not given) the figure was 14% (inactive). As for `N#Cc1cnc(SCC(=O)c2ccccc2)nc1N`, the inhibition is 2% (inactive).

Turning to `Cc1ccc(-c2noc(COc3ccccc3C)n2)cc1`, the inhibition was 0% (inactive).

With `CCC1(CC)NC(=O)NC1=O`, the inhibition is 0% (inactive).

For `CCCOc1cccc(-c2nnc(N)s2)c1`, the inhibition was 0% (inactive). With `CCn1c(=O)n(CC(=O)N(C)Cc2ccccc2)c(=O)c2ccccc21` the figure was 12% (inactive); with `CCOC(=O)c1c(C)c(C(=O)NCCN2CCOCC2)c(C)n1C`, 4% (inactive). Then `C=CCn1c2ccccc2c2nnc(SCC(=O)NC(C(=O)OC)C(C)C)nc21` (stereo not given), with 4% (inactive); and `Cc1c(C(=O)NCc2ccoc2)oc2ccc3c(c12)C(=O)CC(C)(C)O3`, with 2% (inactive). With `CC(=O)Nc1ccc(S(=O)(=O)NCC(C)NS(=O)(=O)c2ccc(NC(C)=O)cc2)cc1` (stereo not given) the figure was 2% (inactive); with `O=C(C1CCCN(S(=O)(=O)c2cccnc2)C1)N1CCn2c1nc1ccccc12` (stereo not given), 0% (inactive); with `NC(=O)OCC(COC(N)=O)c1ccccc1`, 1% (inactive). As to `CCOc1ccc(N(CC(=O)NCC2CCCO2)S(=O)(=O)c2ccc(OC)c(OC)c2)cc1` (stereo not given), the inhibition is 0% (inactive). Then `CCOC(=O)N1CCN(C(=O)CSc2cc(C)nc3c(-c4ccccc4OC)c(C)nn23)CC1`, with 0% (inactive); and `O=C(CN(Cc1ccco1)C(=O)CNS(=O)(=O)c1ccc(F)cc1)NCCc1ccccc1`, with 3% (inactive); and `CCc1nnc(NC(=O)c2ccc(COc3ccccc3)o2)s1`, with 6% (inactive). With `O=C(c1noc2c1CCc1ccccc1-2)N1CCOCC1` the figure was 0% (inactive); with `CC(C)C(=O)Nc1nnc(CCc2nnc(NC(=O)C(C)C)s2)s1`, 2% (inactive). With `CC1(C)Cc2c(c(=S)nc(-c3ccccc3)n2CCO)CO1` the figure was 9% (inactive); with `Nc1nc(-c2ccc(Cl)cc2)nn1C(=O)c1cccnc1`, 0% (inactive); with `COC(=O)C(CCCCNC(=O)OCc1ccccc1)NC(=O)CN` (stereo not given) (H-Gly-[ξK](Cbz)-OMe), 0% (inactive). `CN(C(=O)c1ccc2c(=O)n3c(nc2c1)CCCCC3)c1ccccc1`: the inhibition was 4% (inactive). Then `CC(NC(=O)C1CCCN(S(=O)(=O)c2cccs2)C1)c1ccccc1` (stereo not given), with 0% (inactive); and `O=C1CSC(c2cccc(F)c2)N1c1ccccc1F` (stereo not given), with 2% (inactive).
